We go through 43 molecules from ChEMBL document CHEMBL4808148, “HDAC6 screening dataset using tau-based substrate in an enzymatic assay yields selective inhibitors and activators” (2021).

SMILES strings stand for the structures. Screen size: about 5,600 compounds; about 390 (7%) showed an effect of 50% or more. This excerpt belongs to a sample that is enriched for strong results.

The assay deals with T1, Protein deacetylase HDAC6 (Homo sapiens) (UniProt Q9UBN7).
T1 sequence (whole entry): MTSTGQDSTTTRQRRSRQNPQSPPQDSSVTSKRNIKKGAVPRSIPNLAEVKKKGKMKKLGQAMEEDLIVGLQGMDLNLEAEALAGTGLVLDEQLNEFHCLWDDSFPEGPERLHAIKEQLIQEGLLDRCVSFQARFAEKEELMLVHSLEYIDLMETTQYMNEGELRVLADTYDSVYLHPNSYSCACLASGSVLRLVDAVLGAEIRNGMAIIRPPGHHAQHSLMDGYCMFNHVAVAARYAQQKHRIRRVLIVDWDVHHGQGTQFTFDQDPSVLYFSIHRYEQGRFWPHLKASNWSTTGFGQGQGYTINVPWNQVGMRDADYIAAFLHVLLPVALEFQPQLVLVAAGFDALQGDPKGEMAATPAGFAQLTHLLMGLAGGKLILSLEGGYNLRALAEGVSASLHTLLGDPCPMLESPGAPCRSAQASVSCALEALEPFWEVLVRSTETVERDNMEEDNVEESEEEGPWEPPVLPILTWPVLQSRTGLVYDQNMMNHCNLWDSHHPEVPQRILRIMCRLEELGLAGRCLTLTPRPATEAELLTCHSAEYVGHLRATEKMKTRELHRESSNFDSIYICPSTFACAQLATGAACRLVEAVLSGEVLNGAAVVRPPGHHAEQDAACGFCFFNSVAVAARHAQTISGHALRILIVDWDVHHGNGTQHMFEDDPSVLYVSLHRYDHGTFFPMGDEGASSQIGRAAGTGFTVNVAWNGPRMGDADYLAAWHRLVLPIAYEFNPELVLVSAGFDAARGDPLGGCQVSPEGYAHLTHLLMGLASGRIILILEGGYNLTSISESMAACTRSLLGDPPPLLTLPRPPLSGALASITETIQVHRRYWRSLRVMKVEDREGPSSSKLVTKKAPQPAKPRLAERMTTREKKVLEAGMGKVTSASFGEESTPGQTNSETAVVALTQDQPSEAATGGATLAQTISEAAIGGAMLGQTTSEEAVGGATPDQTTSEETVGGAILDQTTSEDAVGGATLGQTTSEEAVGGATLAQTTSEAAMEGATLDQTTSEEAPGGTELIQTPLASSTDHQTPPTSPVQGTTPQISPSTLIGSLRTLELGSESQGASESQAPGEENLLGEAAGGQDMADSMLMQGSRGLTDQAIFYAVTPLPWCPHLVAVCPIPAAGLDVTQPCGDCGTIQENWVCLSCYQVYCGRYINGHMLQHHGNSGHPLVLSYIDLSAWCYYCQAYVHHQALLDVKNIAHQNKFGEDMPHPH
The following applies: at 10 µM.
`COc1ccc(C(=O)CCC(=O)O)c2ccccc12`: the inhibition was 0.61%. For `CC1=CC(=C(c2ccc(N)cc2)c2ccc(N)cc2)C=CC1=N`, the inhibition was determined as 57.5%. `N=C(N)NCCC[C@H](N)C(=O)O`: the inhibition amounted to 3.94%. For `O=C([O-])[C@H]1O[C@H](O)[C@H](O)[C@@H](O)[C@@H]1O.[Na+]`, the inhibition amounted to 1.38%. `O=C(NNc1ccccc1)c1ccncc1`: the inhibition was 19%. Regarding `O=C(NOCCO)c1ccc2cncn2c1Nc1ccc(I)cc1F`, the inhibition amounted to 1.39%. In the case of `CC(C)CN(C[C@@H](OP(=O)(O)O)[C@H](Cc1ccccc1)NC(=O)O[C@H]1CCOC1)S(=O)(=O)c1ccc(N)cc1`, the inhibition was 7.63%. For `CCOc1cc(/C=C2/C(=O)N(c3ccccc3)N=C2C)cc(Cl)c1OCC(=O)OC`, the inhibition is 101%. Turning to `CC(C)(C)NCC(O)COc1cc(Cl)ccc1Cl` (stereo not drawn), the inhibition was 2.55%. As for `CCCN(CCC)C(=O)C(CCC(=O)OCCCN1CCN(CCOC(=O)Cc2c(C)n(C(=O)c3ccc(Cl)cc3)c3ccc(OC)cc23)CC1)NC(=O)c1ccccc1` (stereo not drawn), the figure is -4.35%. In the case of `CC12CCC(=O)C=C1CCC1C2[C@@H](O)CC2(C)C1CC[C@]2(O)C(=O)COP(=O)(O)O` (stereo partly drawn), the inhibition was 2.87%.

`COc1cccc(CN2C[Si](C)(C)O[Si](C)(C)C2)c1`: the inhibition was found to be 9.47%.

Regarding `CC1(C)CC[C@]2(NC(=O)C(C)(F)F)CC[C@]3(C)C(C(=O)C=C4[C@@]5(C)C=C(C#N)C(=O)C(C)(C)[C@@H]5CC[C@]43C)C2C1` (stereo partly drawn), the inhibition stood at 19.7%. Consider `Cc1c(CN(C)C(=O)/C=C/c2cnc3c(c2)CCC(=O)N3)oc2ccccc12`, for which the inhibition turned out to be 77.1%. Take `Cc1[nH]cnc1-c1ccc(Cl)cc1`: the inhibition was 80.5%. In the case of `Cc1ncc([N+](=O)[O-])n1CC(O)CN1CCOCC1` (stereo not drawn), the inhibition stood at -5.36%. For the molecule `Oc1ccc(-c2nc3cc(O)cc(Br)c3o2)cc1`, the inhibition is 101%. In the case of `O=c1cc(-c2ccc(O)c(O)c2)oc2cc(O)cc(O)c12`, the inhibition is 100%. `Cc1ccc(C23CNCC2C3)cc1` (stereo not drawn): the inhibition amounted to -3.02%. With `Cc1cc(/C=c2/sc3nc4ccccc4n3c2=O)c(C)n1-c1ccccc1`, the inhibition is -0.72%.

In the case of `CC(O)C(CO)NC(=O)C1CSSCC(NC(=O)C(N)Cc2ccccc2)C(=O)NC(Cc2ccccc2)C(=O)NC(Cc2c[nH]c3ccccc23)C(=O)NC(CCCCN)C(=O)NC(C(C)O)C(=O)N1` (stereo not drawn), the inhibition is 19.6%. As for `CN(C)/N=N/c1ccc(C(=O)O)cc1`, the figure is 26.9%. On to `CC(C)Oc1ccc(-c2cnc3c(-c4ccnc5ccccc45)cnn3c2)cc1`, for which the inhibition was determined as -2.96%. `c1ccc(CCNc2nc(-c3ccccc3)cs2)cc1`: the inhibition turned out to be 79.1%.

For `CC[C@H]1[C@@H](O)[C@@H]2[C@H](CC[C@]3(C)[C@@H]([C@H](C)CCOS(=O)(=O)O)CC[C@@H]23)[C@@]2(C)CC[C@@H](O)C[C@@H]12`, the inhibition amounted to -1.78%. Consider `CN1C(=O)N(c2ccc(C#N)c(C(F)(F)F)c2)C(=O)[C@@]1(CO)c1ccccc1`, for which the inhibition was determined as 16.8%. As to `OC(CNc1ccccc1)Cn1c2ccc(Br)cc2c2cc(Br)ccc21` (stereo not drawn), the inhibition is -9.16%. Next, `O=C(CO)[C@@H](O)[C@@H](O)[C@H](O)CO`: 3.04%.

As to `CN1c2c(oc(=O)n(-c3ccccn3)c2=O)-c2ccccc2S1(=O)=O`, the inhibition was 16.6%. With `CC1(N2CCC(n3c([C@H]4CCCNC4)nc4ccccc43)CC2)CCCCCCC1`, the inhibition amounted to -2.41%. With `C[C@H](CCC(=O)O)[C@H]1CC[C@H]2[C@@H]3C(=O)C[C@@H]4CC(=O)CC[C@]4(C)[C@H]3CC(=O)[C@]12C`, the inhibition was -6.77%. `CNC(=O)c1ccccc1Nc1nc(Nc2ccc3c(c2OC)CCC[C@H](N2CCN(CCO)CC2)C3)ncc1Cl`: the inhibition came out at 11.5%. `O=C1c2ccccc2-c2c(NCCc3ccccc3)c(=O)[nH]c3cccc1c23`: the inhibition was determined as 14.4%.

On to `O=C(NCCN1CCN(c2ncccn2)CC1)C12CC3CC(CC(C3)C1)C2`, for which the inhibition was -4.05%.

Regarding `CN(C)CCC=C1c2ccccc2CCc2ccccc21`, the inhibition came to 60.4%. As to `O=C(Nc1cc(-c2ccccc2)nn1-c1ccccc1)c1ccc([N+](=O)[O-])cc1`, the inhibition is 23%. As for `Nc1nc(OCc2cc(Br)cs2)c2[nH]cnc2n1`, the figure is 65.4%; as for `O=C(C(c1ccccc1)c1ccccc1)N1CCN(CC(O)COc2cccc3ncccc23)CC1` (stereo not drawn), 5.51%.

In the case of `COc1ccc2cc(-c3cc(-c4cc(Cl)cc(Cl)c4)nn3[C@@H](C)c3ccc(C(=O)NCCC(=O)O)cc3)ccc2c1`, the inhibition amounted to 18.3%. For `CCNCc1cc(C(C)(C)C)c(O)c(C(C)(C)C)c1`, the inhibition is 36.2%.

With `N[C@@H](CSCCCO)C(=O)O`, the inhibition was 24.6%. Consider `O[C@@](Cc1nc(CC2(C(F)(F)F)CC2)c[nH]1)(c1ccc(-n2cccn2)cc1)C(F)(F)F`, for which the inhibition amounted to -0.94%. As to `c1cc(-c2cnn3cc(-c4ccc(OCCN5CCCCC5)cc4)cnc23)ccn1`, the inhibition turned out to be 69.7%.
